# A selection: hits, their analogues and other compounds. The true share with any hit is near 3.6%.
# mHTT-CaM PPI inh: mutant huntingtin-calmodulin interaction inhibitors – biochemical, AlphaScreen, primary screen; P42858; hit rate 3.6% among 190,000; inhibition, % at 15 µM; AlphaScreen His-mHTT/GST-CaM binding, luminescence
# Pf apPOL block: Pf-apPOL inhibitors, biochemical, fluorescence; Recombinant Pf-apPOL, molecular beacon fluorescence, 1.5 h; inhibition, % at 10 µM; hit rate 0.25% among 210,000
# Hits are given with their value; n = inactive; x = not tested or not shown; + = active, no number. No stated cut-off is given here; in the data, active means inhibition above about 50%; inactive means the rest.
SMILES,mHTT-CaM PPI inh,Pf apPOL block
Cc1ccc(Cl)cc1N1CCN(C(=O)c2noc3c2CCCC3)CC1,95.9,n
CCCOc1ccc(/C=C2/N=C(c3ccc(F)cc3)OC2=O)cc1OC,n,n
Fc1cccc(NCc2ccco2)c1,n,n
O=[N+]([O-])c1ccc2nc(Cl)c(Cl)nc2c1,n,x
Cn1cc(CN2CCC(C(=O)NCCN3CCCCC3)CC2)c2cc(Cl)ccc21,n,n
O=C(c1cn2c(n1)CCC(c1cc(F)ccc1F)C2)N1CCOCC1 (stereo not drawn),n,n
O=C(Nc1ccncc1)c1c(O)c2cccc3c2n(c1=O)CCC3,n,n
O=C(/C=C/c1ccc(-c2ccccc2)o1)c1cccs1,n,n
C=CCn1c(N=Cc2ccc(Cl)cc2)nc2ccccc21,n,n
Cc1cc(C)cc(C(=O)NCc2[nH]nc3ccccc23)c1,n,n
COc1ccc(N2CCN(C(=O)c3ccc4c(c3)N(C)C(=O)C3CCCCN43)CC2)cc1 (stereo not drawn),n,n
CCOc1ccccc1C(=O)N1CCn2c(C)nnc2C1,n,n
O=C(NCC1CCN(C(=O)c2ccccc2F)CC1)c1nc2ccccc2s1,n,n
COc1ccc(OC)c(C=C2Oc3c(ccc4c3CN(Cc3ccncc3)CO4)C2=O)c1,n,n
COc1ccc(/C=C(\C#N)c2nc(-c3ccc(OC)c(OC)c3)cs2)cc1O,n,n
Cc1ccc(NC(=O)N2CCC3(CC2)Nc2cc(F)ccc2-n2cccc23)cc1,61.5,n
Cc1nc(C(=O)N(C)C)c(C)n1C1CCN(C)CC1,n,n
CCOc1ccc(NC(=O)c2cccnc2-c2ccsc2)cc1,n,n
CCCn1ccc2sc(C)c(C(=O)N3CCN(c4ccc(F)cc4)CC3)c2c1=O,60.4,n
CCSc1nnc(-c2nn(C)c3c2CN(C(=O)c2cccc(Cl)c2)CC3)n1C,n,n
O=C(CCN1C(=O)c2ccccc2C1=O)Nc1nnc(Cc2ccc(Cl)cc2)s1,n,n
NC(=O)CSc1nc2ccccc2nc1SCC(N)=O,n,n
CCCN(CCC)S(=O)(=O)c1ccc(NC(=O)c2ccccc2Br)cc1,n,n
COc1ccc(CCNC(=O)CSc2nnc(NC(=O)CC(C)C)s2)cc1OC,n,n
Cc1cc2nc(Cc3ccc(Cl)c([N+](=O)[O-])c3)c(=O)[nH]c2cc1C,n,n
SMILES,mHTT-CaM PPI inh,Pf apPOL block
Oc1c(Cl)cc(Cl)cc1C=NN=Cc1cc(Cl)cc(Cl)c1O,x,n
Cc1cccc(CNc2ccc3cn[nH]c3c2)c1,60.4,n
O=c1[nH]c2ccc(S(=O)(=O)Nc3ccc(F)cc3F)cc2s1,n,n
O=C(COc1ccccc1F)NCCn1nc(-c2ccco2)ccc1=O,n,n
O/N=c1\cc(-c2ccc3c(c2)OCCO3)oc2ccccc12,n,n
COc1cccc2c1OC1(CCCCC1)N1N=C(c3ccco3)CC21 (stereo not drawn),n,n
OCCN1CCN(C2C3CC4CC(C3)CC2C4)CC1 (stereo not drawn),n,62
CCOC(=O)C(C#N)=Cc1ccc(N(C)C)c(C#N)c1F,x,n
Cc1cc(C)cc(N2COc3cc4c(cc3C2)OCO4)c1,53,n
COc1cc(/C=C2/C(=O)N(c3ccc(C(=O)O)cc3)N=C2C)c([N+](=O)[O-])cc1OC,n,100
COc1cccc(C(=O)Nc2cccc3cccnc23)c1,n,n
CCCCN(CCCNC(=O)CC(C(=O)N1CCc2ccccc21)n1ccnc1)c1ccccc1 (stereo not drawn),77,n
O=[N+]([O-])c1ccc(Nc2ccc(F)cc2)cc1,x,n
Cc1ccccc1/C=C1\N=C(c2ccc(C)c([N+](=O)[O-])c2)OC1=O,55,n
CC1CCN(CCCNc2ccc(-c3nc(-c4ccc(F)cc4)no3)cn2)CC1,n,n
CC(C)Cc1ccc(C#N)c(SCC(=O)O)n1,n,n
CC(=O)N(CCC1(c2ccccc2)CCOC(C)(C)C1)Cc1ccc(N(C)C)cc1 (stereo not drawn),75,n
COCc1cccc(NC(=O)c2cccc(Br)c2)c1,n,54.1
CCCNC(=O)c1ccc2c(c1)ncn2-c1ccc(C)c(Cl)c1,52,n
COc1ccc(OC)c(Nc2ncc3c(n2)CCN(Cc2ccccc2OC)C3)c1,59,n
Cc1cc(S(=O)(=O)N2CCCC2c2nc(-c3cccc(Cl)c3)no2)ccc1F (stereo not drawn),n,n
CC(C)n1c(C(O)c2ccc(OCc3ccccc3)cc2)nc2ccccc21 (stereo not drawn),81.1,n
COc1cccc(-c2nc(C3CCN(C(=O)c4ccc(Cl)cc4)CC3)no2)c1,62,n
COc1ccc(Br)cc1C1Nc2ccc3ncccc3c2C2=C1C(=O)CC(C)(C)C2 (stereo not drawn),53.0,n
Cc1cccc([C@H]2[C@@H]3C=CCC[C@@]3(C)C(=O)N2Cc2ccccc2)c1,n,n
CCOc1ccc(-c2ncnn2-c2cccc(Cl)c2C)cc1,n,n
COc1ccc(NS(=O)(=O)c2ccc(NS(=O)(=O)c3ccc(OC)cc3)cc2)cc1,n,n
